miR-122 inh: activators of miR-122 sensor in Huh7 cells. Huh7 psiCHECK-miR122 Renilla luciferase sensor, 48 h. activation, % at 12.5 µM. 340,000 tested, 0.14% active. AID 623901;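 active = mean activation of 30% or more, with every replicate also reaching 30%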;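 note: 0% = median of neutral control wells and 100% = median of positive control wells; higher luciferase signal means stronger suppression of miR-122 activity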
Numbers without * were called inactive. This excerpt belongs to a sample that is enriched for hits.

SMILES	miR-122 inh
C[C@@H]1CN([C@@H](C)CO)C(=O)c2cc(NC(=O)CCC(F)(F)F)ccc2O[C@@H]1CN(C)C(=O)Nc1ccc2c(c1)OCO2	-91.7
COc1ccc(C#Cc2ccc([C@@H]3[C@@H](CO)N4CCCCN(C(=O)Nc5ccccc5)C[C@H]34)cc2)cc1	33.9*
CC(C)CC#Cc1cnc2c(c1)C(=O)N([C@H](C)CO)C[C@H](C)[C@H](CN(C)C(=O)Cc1ccccc1)O2	4.4
O=C(NC(Nc1ncc(S(=O)(=O)c2ccc([N+](=O)[O-])cc2)s1)(C(F)(F)F)C(F)(F)F)c1ccc(Cl)cc1	43.7*
C[C@H]1CN([C@@H](C)CO)C(=O)c2cc(C#CCc3ccccc3)cnc2O[C@H]1CN(C)C(=O)C1CCCCC1	2.2
CCCCCCNS(=O)(=O)c1ccc(Cl)s1	-209.3
CCOc1ccc(NC(=S)N(CCCN2CCCC2)Cc2cccn2Cc2ccc(Cl)cc2)cc1	32.6*
C[C@@H]1CN([C@@H](C)CO)C(=O)c2cc(Br)cnc2O[C@@H]1CN(C)C(=O)CN1CCOCC1	4.7
C[C@@H]1CN([C@H](C)CO)S(=O)(=O)c2ccc(C#C[C@@H](C)O)cc2O[C@H]1CN(C)CC1CCOCC1	-35.7
O=C(C[C@@H]1C[C@H]2c3cc(NS(=O)(=O)c4ccc(F)cc4)ccc3O[C@H]2[C@H](CO)O1)NCc1ccc(-c2ccccc2)cc1	-111.0
CCN(C[C@H]1[C@H](c2ccccc2)[C@@H](CO)N1C(=O)C1CC1)C(=O)NC1CCCC1	36.4*
CNC(=O)c1nnsc1S(=O)(=O)c1ccc(Cl)cc1	30.9*
COc1ccc(NS(=O)(=O)c2ccc(N3CCOCC3)c(NC(=O)c3ccc(F)cc3)c2)cc1	-179.1
CC(C)CC#Cc1cnc2c(c1)C(=O)N([C@H](C)CO)C[C@@H](C)[C@@H](CN(C)C(=O)Nc1cc(F)ccc1F)O2	10.1
CNC(=O)C[C@@H]1CC[C@@H]2[C@H](COc3ccc(NC(=O)Nc4cccc(C)c4)cc3C(=O)N2C)O1	46.7*
C[C@H](CO)N1C[C@H](C)[C@@H](CN(C)C(=O)CC2CC2)Oc2cc(-c3ccccc3)ccc2S1(=O)=O	-32.5
C[C@@H]1CN([C@@H](C)CO)S(=O)(=O)c2ccc(C#Cc3ccncc3)cc2O[C@@H]1CN(C)C(=O)C1CCOCC1	32.8*
CCC(=O)N(C)C[C@@H]1Oc2ncc(C#Cc3ccc(OC)cc3)cc2C(=O)N([C@@H](C)CO)C[C@@H]1C	8.8
COCC(=O)Nc1ccc2c(c1)OC[C@H](C)NC[C@@H](C)[C@@H](OC)CN(C)C2=O	0.4
C[C@H](CO)N1C[C@H](C)[C@H](CN(C)C(=O)C2CCOCC2)Oc2ncc(-c3ccncc3)cc2C1=O	3.1
CCCC#Cc1cnc2c(c1)C(=O)N([C@H](C)CO)C[C@@H](C)[C@@H](CN(C)C(=O)C1CC1)O2	0.5
COCC(=O)N(C)C[C@H]1Oc2cc(-c3ccccc3F)ccc2S(=O)(=O)N([C@H](C)CO)C[C@H]1C	46.4*
O=C(/C=C/Nc1cccc([N+](=O)[O-])c1)c1cccs1	-92.8
C[C@@H]1CN([C@@H](C)CO)S(=O)(=O)c2ccc(C#Cc3ccccc3)cc2O[C@@H]1CN(C)C(=O)Nc1ccc2c(c1)OCO2	-0.6
COC(=O)[C@@H]1Cc2c([nH]c3ccccc23)C(C)(C)N1C(=O)CCl	32.2*
SMILES	miR-122 inh
C/C=C/c1ccc2c(c1)O[C@H](CN(C)C(=O)Nc1ccc(OC)cc1)[C@@H](C)CN([C@@H](C)CO)S2(=O)=O	-21.2
C[C@@H]1CN([C@@H](C)CO)C(=O)c2cc(-c3cccc(F)c3)cnc2O[C@@H]1CN(C)C(=O)C1CCOCC1	3.8
COc1cccc(C#Cc2ccc3c(c2)O[C@@H](CN(C)C(=O)CN2CCOCC2)[C@H](C)CN([C@@H](C)CO)S3(=O)=O)c1	4.9
COc1cccc(NC(=O)N(C)C[C@H]2Oc3cc(-c4cccc(C(=O)N(C)C)c4)ccc3S(=O)(=O)N([C@H](C)CO)C[C@H]2C)c1	-5.2
COCC#Cc1ccc2c(c1)O[C@H](CN(C)C(=O)C1CCOCC1)[C@@H](C)CN([C@H](C)CO)S2(=O)=O	-3.4
COCC(=O)N(C)C[C@@H]1Oc2cc(-c3cccc(F)c3)ccc2S(=O)(=O)N([C@H](C)CO)C[C@H]1C	-2.7
Cc1ccc(S(=O)(=O)Nc2cccc3cccnc23)c([N+](=O)[O-])c1	-99.6
CC(C)C#Cc1cnc2c(c1)C(=O)N([C@H](C)CO)C[C@@H](C)[C@H](CN(C)C(=O)CC1CC1)O2	-5.6
COCC#Cc1cnc2c(c1)C(=O)N([C@@H](C)CO)C[C@H](C)[C@@H](CN(C)C(=O)Nc1ccc(OC)cc1)O2	3.8
CO[C@@H]1CN(C)C(=O)c2cc(NC(=O)NC(C)C)ccc2OC[C@H](C)N(C(=O)NC(C)C)C[C@H]1C	0.5
C[C@@H]1CN([C@@H](C)CO)C(=O)c2cccc(NC(=O)c3ccc(-c4nccs4)cc3)c2O[C@@H]1CN(C)Cc1ccc(C(=O)Nc2ccccc2N)cc1	-212.6
COc1ccccc1N(CC(=O)N1CCCCC1C)S(=O)(=O)c1ccc(Cl)cc1 (stereo not given)	-128.3
CC(C)CC#Cc1cnc2c(c1)C(=O)N([C@@H](C)CO)C[C@H](C)[C@@H](CN(C)CC1CCOCC1)O2	1.8
C[C@H](CO)N1C[C@H](C)[C@H](CN(C)C)Oc2cc(-c3ccc(C(=O)N(C)C)cc3)ccc2S1(=O)=O	1.5
C[C@H]1CN([C@@H](C)CO)C(=O)c2cccc(NC(=O)Nc3ccc4c(c3)OCO4)c2O[C@@H]1CN(C)CC1CCCCC1	-97.1
CCC(=O)N(C)C[C@@H]1Oc2ncc(C#Cc3ccc(OC)cc3)cc2C(=O)N([C@@H](C)CO)C[C@H]1C	-1.9
CCCN(C)C[C@@H]1Oc2ncc(-c3ccccc3OC)cc2C(=O)N([C@H](C)CO)C[C@H]1C	9.3
COc1cnc(-c2ccccn2)nc1Sc1ccccc1Cl	39.3*
COCC#Cc1ccc2c(c1)O[C@H](CN(C)C(C)=O)[C@H](C)CN([C@H](C)CO)S2(=O)=O	3.9
COc1cccc(C#Cc2ccc3c(c2)O[C@H](CN(C)C(C)=O)[C@H](C)CN([C@H](C)CO)S3(=O)=O)c1	5.0
C[C@H]1CN([C@@H](C)CO)S(=O)(=O)c2ccc(-c3ccccc3)cc2O[C@@H]1CN(C)Cc1ccccc1C(=O)O	-26.1
CC(OC(=O)c1cccc(S(=O)(=O)Nc2cccc(C(F)(F)F)c2)c1)C(=O)Nc1ccc2c(c1)OCCO2 (stereo not given)	-101.3
C/C=C/c1cnc2c(c1)C(=O)N([C@H](C)CO)C[C@@H](C)[C@H](CN(C)S(=O)(=O)c1ccc(C)cc1)O2	5.1
Oc1ccc2ccccc2c1/C=N/Nc1nnc(-c2ncc[nH]2)c2ccccc12	60.6*
C[C@H](CO)N1C[C@H](C)[C@H](CN(C)C(=O)c2cccnc2)Oc2ncc(/C=C/c3ccccc3)cc2C1=O	-5.8
SMILES	miR-122 inh
C[C@@H]1CN([C@@H](C)CO)S(=O)(=O)c2ccc(-c3ccncc3)cc2O[C@@H]1CN(C)C(=O)C1CC1	2.2
CCC(=O)N(C)C[C@H]1Oc2cc(-c3cccc(C#N)c3)ccc2S(=O)(=O)N([C@@H](C)CO)C[C@H]1C	1.3
COc1ccc(NC(=O)N(C)C[C@@H]2Oc3cc(C#CCC(C)C)ccc3S(=O)(=O)N([C@@H](C)CO)C[C@@H]2C)cc1	42.7*
COCC#Cc1ccc2c(c1)O[C@H](CN(C)C(=O)COC)[C@H](C)CN([C@H](C)CO)S2(=O)=O	12.6
C[C@H]1CN([C@@H](C)CO)C(=O)c2cc(C#CC3(O)CCCC3)cnc2O[C@@H]1CN(C)Cc1cncnc1	2.2
C[C@@H]1CN([C@@H](C)CO)C(=O)c2cc(C#CC3(O)CCCC3)cnc2O[C@@H]1CN(C)C(=O)Cc1ccccc1	1.4
C[C@H]1CN([C@@H](C)CO)C(=O)c2cc(/C=C/c3ccccc3)cnc2O[C@@H]1CN(C)C(=O)C1CCOCC1	2.1

High-throughput results deposited in PubChem BioAssay by Broad Institute.
